# Assay results from the supplement of paper PMC6555819.
# Test system: RARb homodimer (NR concentration 270 nM)
# Experiment: PBM binding z-score (relative to random genomic background probes); higher = stronger binding; sequences stand for … in GC…GCGATTGACAGCGTAGAATGAAGG
# In short: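 Binding z-scores were set against random background probes. The data came from custom Agilent 4×180K protein-binding microarrays carrying double-stranded probes with 34-nt variable regions, incubated 1 h with ligand-free nuclear receptor dimers. Partner-specific antibodies detected binding, and scanned fluorescence was regression-normalized.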
row,Sequence,PBM binding z-score
1,CGTCCTAGGTCAAAGGTCAGTGAAGAGATGACGG,4.99
2,TCTATTAGTCGAAGGGCAACCGACGAGTCCGTTT,1.15
3,TGAATGAGGTTAAAGATCGGGGAACGTGGCGTCG,0.987
4,CGTCAAAGTTGAAGGTAACGTAACAGAAAGCAGC,0.588
5,TCAAGCAGGCCAGAGGGTCACTCAAGAGGTACGG,2.73
6,GCTAGTTGGTCAGTAAAAGGTCACACCCCGGTCG,5.28
7,ATCGAAAGGTCGGCGAGGTGAGTATACACCGTTT,2.95
8,TCTAGCAGGCCCGAGGGTCACTCAAGAGGTACGG,2.43
9,ACTATTAGCTGAGACGAGGGCAACCGATAGGTTG,1.27
10,TAGCCTAGGTCGTGCGGGCCAGTATAGTGTCGGC,0.429
11,TCTTGTAGACCAATAGAGGTTAAGAAAGTGCGCT,1.42
12,TCCAGTAGGTTAGGGGCATTCAGAATGGCGTCGA,0.983
13,ATACCAAGGTGATCTTGAGGTCGTTGATACTAAC,1.9
14,ACTATTAGTTGAGACGTGGGCAACCGATAGGTTG,-0.524
15,CCTACTGGGCCAAAAAGGTCATTGAGGCCGATAA,4.37
16,CGTCCAAGGTCATAGGAGGTCAGCGAAGACAGAT,5.65
17,GCATATAGGTAATGCAAGGTGAAAGTCCGATTGT,0.843
18,TCTAGCAGGCCAGAGGGTCATTCAAGAGGTACGG,2.65
19,AGAATGAGGTTACCAAAGATCAGCGAAACGCTTG,0.525
20,TCTATTAGTTGATTAGGGCAGCCGAAACAGCGGA,0.418

row,Sequence,PBM binding z-score
1,ACTATTAGTTGAGAAGAGGGCAACCGATAGGTTG,1.43
2,ACTAGCAGGCCAAGTTTGGGTCACTTAAACAAAG,2.22
3,TCGAGTAGGCTAGGGGCATTCAGAATGGCGTCGA,-0.0899
4,TCATATAGGTAAATGCTAGGTAAAAGTCCGATCT,0.193
5,CGAACTAGGACATTGACAGGACAGTGAATAGTAA,0.469
6,TGGCCTAGGTCATTGGGCCAGTATAGTACGCATC,2.71
7,CGAACGAGGGCATGGGTTGATAGCAAATGCCGAT,1.27
8,TAGCTTAGGTCATGCGGGCCAGTATAGTGTCGGC,3.21
9,CCTATTAGTTAACCATAAGGGCAACCGAAGCTCG,1.66
10,CCGACTGGGGCAGGGTTACCATAACGCACAGCCA,1
11,GCTAGGAGGCCATTTGGGTCACTCAATGACGGGC,2.18
12,TCATATAGGTAAACGCTAGGTGAAAGTCCGATCT,0.416
13,TCTTGTAGATAAGCAGGTTAAGAAAGCTGGCCAA,-0.166
14,CAAACTAGGTCACCTGAAGGTCAAAGTCCGCATG,5.57
15,CGAACTAGGTCATGGACAGGACAGTGAATAGTAA,2.93
16,CCTACCGGGCCATCAGGTCATTGATATCAACGTT,2.68
17,AGTCAAAGTTCATCTAAGTAACGTAAGATATGCT,3.78
18,TCTTGTAGATCAAGCAGGTTAATAAAGCCTGAGT,-0.223
19,CAAACTAGGTCACGAAAGTTCAAAGTCGAATGAC,5
